{"source": "paper PMC11062922", "about": "(Nature Chemical Biology, 2023)", "key": {"AAK1": {"tested_on": "AAK1", "parameters": "species or system human, MV4-11 + K-562 + COLO205 + SK-N-BE2 + OVCAR-8", "settings": "read-out: apparent Kd, n = 1"}, "CLK4": {"tested_on": "CLK4", "parameters": "species or system human, MV4-11 + K-562 + COLO205 + SK-N-BE2 + OVCAR-8", "settings": "read-out: apparent Kd, n = 1"}, "FLT4": {"tested_on": "FLT4", "parameters": "species or system human, MV4-11 + K-562 + COLO205 + SK-N-BE2 + OVCAR-8", "settings": "read-out: apparent Kd, n = 1"}, "MELK": {"tested_on": "MELK", "parameters": "species or system human, MV4-11 + K-562 + COLO205 + SK-N-BE2 + OVCAR-8", "settings": "read-out: apparent Kd; compound concentrations:100 nM and 1000 nM (sheet 'Samples'); n = 1"}, "NUAK1": {"tested_on": "NUAK1", "parameters": "species or system human, MV4-11 + K-562 + COLO205 + SK-N-BE2 + OVCAR-8", "settings": "read-out: apparent Kd, n = 1"}, "PAK4": {"tested_on": "PAK4", "parameters": "species or system human, MV4-11 + K-562 + COLO205 + SK-N-BE2 + OVCAR-8", "settings": "read-out: apparent Kd; compound concentrations:100 nM and 1000 nM (sheet 'Samples'); n = 1"}, "Q6ZSR9": {"target": "Q6ZSR9 (human, UniProt Q6ZSR9)", "sequence (Q6ZSR9 whole entry, looked up)": "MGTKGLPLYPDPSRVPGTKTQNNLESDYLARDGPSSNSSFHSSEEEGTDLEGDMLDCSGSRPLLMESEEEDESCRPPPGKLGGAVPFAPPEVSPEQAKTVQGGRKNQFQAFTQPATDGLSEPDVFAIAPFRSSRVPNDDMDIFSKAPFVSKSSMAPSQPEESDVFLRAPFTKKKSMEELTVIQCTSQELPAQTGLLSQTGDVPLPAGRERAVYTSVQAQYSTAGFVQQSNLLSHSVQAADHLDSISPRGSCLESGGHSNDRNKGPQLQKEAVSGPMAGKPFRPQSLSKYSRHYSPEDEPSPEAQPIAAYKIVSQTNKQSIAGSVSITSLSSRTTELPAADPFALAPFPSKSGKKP", "parameters": "species or system MV4-11 + K-562 + COLO205 + SK-N-BE2 + OVCAR-8", "settings": "read-out: apparent Kd, n = 1"}, "SIK2": {"tested_on": "SIK2", "parameters": "species or system human, MV4-11 + K-562 + COLO205 + SK-N-BE2 + OVCAR-8", "settings": "read-out: apparent Kd; compound concentrations:100 nM and 1000 nM (sheet 'Samples'); n = 1"}, "BMP2K": {"tested_on": "BMP2K", "parameters": "species or system human, MV4-11 + K-562 + COLO205 + SK-N-BE2 + OVCAR-8", "settings": "read-out: apparent Kd, compound concentrations: 100 nM and 1000 nM (sheet 'Samples'), n = 1"}, "FLT3": {"tested_on": "FLT3", "parameters": "species or system human, MV4-11 + K-562 + COLO205 + SK-N-BE2 + OVCAR-8", "settings": "read-out: apparent Kd, compound concentrations: 100 nM and 1000 nM (sheet 'Samples'), n = 1"}, "GSK3A": {"tested_on": "GSK3A", "parameters": "species or system human, MV4-11 + K-562 + COLO205 + SK-N-BE2 + OVCAR-8", "settings": "read-out: apparent Kd; compound concentrations: 100 nM and 1000 nM (sheet 'Samples'), CATDS: 6.9215882134984696E-2; n = 1"}, "GSK3B": {"tested_on": "GSK3B", "parameters": "species or system human, MV4-11 + K-562 + COLO205 + SK-N-BE2 + OVCAR-8", "settings": "read-out: apparent Kd, compound concentrations: 100 nM and 1000 nM (sheet 'Samples'), n = 1"}, "CLK1": {"tested_on": "CLK1", "parameters": "species or system human, MV4-11 + K-562 + COLO205 + SK-N-BE2 + OVCAR-8", "settings": "read-out: apparent Kd; compound concentrations: 100 nM and 1000 nM (sheet 'Samples'), CATDS: 0.103004978566102; n = 1"}, "CSNK2A1;CSNK2A3": {"tested_on": "CSNK2A1;CSNK2A3", "parameters": "species or system human, MV4-11 + K-562 + COLO205 + SK-N-BE2 + OVCAR-8", "settings": "read-out: apparent Kd; compound concentrations: 100 nM and 1000 nM (sheet 'Samples'), CATDS: 0.103993193967583; n = 1"}, "CSNK2A2": {"tested_on": "CSNK2A2", "parameters": "species or system human, MV4-11 + K-562 + COLO205 + SK-N-BE2 + OVCAR-8", "settings": "read-out: apparent Kd; compound concentrations: 100 nM and 1000 nM (sheet 'Samples'), CATDS: 0.109129966582831; n = 1"}, "GAK": {"tested_on": "GAK", "parameters": "species or system human, MV4-11 + K-562 + COLO205 + SK-N-BE2 + OVCAR-8", "settings": "read-out: apparent Kd; compound concentrations: 100 nM and 1000 nM (sheet 'Samples'), CATDS: 3.7046569699604799E-2; n = 1"}, "PKN1": {"tested_on": "PKN1", "parameters": "species or system human, MV4-11 + K-562 + COLO205 + SK-N-BE2 + OVCAR-8", "settings": "read-out: apparent Kd; compound concentrations: 100 nM and 1000 nM (sheet 'Samples'), CATDS: 2.9664861147502199E-2; n = 1"}, "[1]": {"settings": "compound concentrations:100 nM and 1000 nM (sheet 'Samples')"}}, "note": "Read-outs that look alike come from different tables or passages of the source."}
{"smiles": "O=C(Nc1n[nH]c2nc(-c3ccccc3O)ccc12)C1CC1", "note": "[SB-711880]", "values": [{"measurement": "potency estimated from few doses", "setting": "AAK1; [1]", "result": 713, "unit": "nM"}, {"measurement": "potency estimated from few doses", "setting": "CLK4; [1]", "result": 1230, "unit": "nM"}, {"measurement": "potency estimated from few doses", "setting": "FLT4; [1]", "result": 1790, "unit": "nM"}, {"measurement": "potency estimated from few doses", "setting": "MELK", "result": 2380, "unit": "nM"}, {"measurement": "potency estimated from few doses", "setting": "NUAK1; [1]", "result": 1850, "unit": "nM"}, {"measurement": "potency estimated from few doses", "setting": "PAK4", "result": 357, "unit": "nM"}, {"measurement": "potency estimated from few doses", "setting": "Q6ZSR9; [1]", "result": 537, "unit": "nM"}, {"measurement": "potency estimated from few doses", "setting": "SIK2", "result": 547, "unit": "nM"}]}
{"smiles": "COc1cc[nH]c1/C=C1\\C(=O)Nc2ccc([N+](=O)[O-])c(N3CC[C@@H](O)C3)c21", "note": "[RO0504985-000]", "values": [{"measurement": "potency estimated from few doses", "setting": "AAK1; compound concentrations: 100 nM and 1000 nM (sheet 'Samples'), CATDS: 0.119322014743116", "result": 46.2, "unit": "nM"}, {"measurement": "potency estimated from few doses", "setting": "BMP2K; CATDS: 0.146188418361926", "result": 33, "unit": "nM"}, {"measurement": "potency estimated from few doses", "setting": "FLT3; CATDS: 3.5682803402027001E-2", "result": 989, "unit": "nM"}, {"measurement": "potency estimated from few doses", "setting": "FLT4; compound concentrations: 100 nM and 1000 nM (sheet 'Samples'), CATDS: 3.5350973360848997E-2", "result": 1020, "unit": "nM"}, {"measurement": "potency estimated from few doses", "setting": "GSK3A", "result": 143, "unit": "nM"}, {"measurement": "potency estimated from few doses", "setting": "GSK3B; CATDS: 8.07850710279054E-2", "result": 99.7, "unit": "nM"}, {"measurement": "potency estimated from few doses", "setting": "NUAK1; compound concentrations: 100 nM and 1000 nM (sheet 'Samples'), CATDS: 0.113358948941002", "result": 50.6, "unit": "nM"}, {"measurement": "potency estimated from few doses", "setting": "Q6ZSR9; compound concentrations: 100 nM and 1000 nM (sheet 'Samples'), CATDS: 0.13185454777653499", "result": 39, "unit": "nM"}]}
{"smiles": "O=C1N=C(NCCc2cccs2)S/C1=C\\c1ccc2ncccc2c1", "note": "[RO4508348-000]", "values": [{"measurement": "potency estimated from few doses", "setting": "AAK1; compound concentrations: 100 nM and 1000 nM (sheet 'Samples'), CATDS: 0.107531235495484", "result": 1290, "unit": "nM"}, {"measurement": "potency estimated from few doses", "setting": "CLK1", "result": 1450, "unit": "nM"}, {"measurement": "potency estimated from few doses", "setting": "CSNK2A1;CSNK2A3", "result": 1410, "unit": "nM"}, {"measurement": "potency estimated from few doses", "setting": "CSNK2A2", "result": 1250, "unit": "nM"}, {"measurement": "potency estimated from few doses", "setting": "FLT3; CATDS: 0.15045749947439399", "result": 638, "unit": "nM"}, {"measurement": "potency estimated from few doses", "setting": "Q6ZSR9; compound concentrations: 100 nM and 1000 nM (sheet 'Samples'), CATDS: 0.123024935972758", "result": 947, "unit": "nM"}]}
{"smiles": "Cl.Cl.NCC(NC(=O)c1cc(-c2ccnc3[nH]ccc23)cs1)c1ccccc1.NCC(NC(=O)c1cc(-c2ccnc3[nH]ccc23)cs1)c1ccccc1", "note": "(stereo not drawn) [GSK1229959A]", "values": [{"measurement": "potency estimated from few doses", "setting": "AAK1; compound concentrations: 100 nM and 1000 nM (sheet 'Samples'), CATDS: 3.6384638335370603E-2", "result": 79.6, "unit": "nM"}, {"measurement": "potency estimated from few doses", "setting": "BMP2K; CATDS: 3.4118166315235399E-2", "result": 97.1, "unit": "nM"}, {"measurement": "potency estimated from few doses", "setting": "CLK4; compound concentrations: 100 nM and 1000 nM (sheet 'Samples'), CATDS: 1.8316449367944E-2", "result": 1240, "unit": "nM"}, {"measurement": "potency estimated from few doses", "setting": "GAK", "result": 75.5, "unit": "nM"}, {"measurement": "potency estimated from few doses", "setting": "GSK3B; CATDS: 1.8491508517635601E-2", "result": 1170, "unit": "nM"}, {"measurement": "potency estimated from few doses", "setting": "PKN1", "result": 155, "unit": "nM"}, {"measurement": "potency estimated from few doses", "setting": "Q6ZSR9; compound concentrations: 100 nM and 1000 nM (sheet 'Samples'), CATDS: 3.4885156977357598E-2", "result": 90.6, "unit": "nM"}]}
{"smiles": "COc1ccc(-n2cnc3c(N)ncnc32)cc1", "note": "[SKF-97236]", "values": [{"measurement": "potency estimated from few doses", "setting": "FLT3; CATDS: 0.20462680651790399", "result": 598, "unit": "nM"}]}
